# Test results published in the supplement of paper PMC3334620.
# In all, about 33,000 sequences were measured (“E-score (-0.5 to 0.5)”: median about -0.035, highest 2% from about 0.35 on). Shown is part of a subset that was picked to be rich in the highest values.
# Molecular target: T1, Pdr3 (UniProt P33200)
# T1 sequence: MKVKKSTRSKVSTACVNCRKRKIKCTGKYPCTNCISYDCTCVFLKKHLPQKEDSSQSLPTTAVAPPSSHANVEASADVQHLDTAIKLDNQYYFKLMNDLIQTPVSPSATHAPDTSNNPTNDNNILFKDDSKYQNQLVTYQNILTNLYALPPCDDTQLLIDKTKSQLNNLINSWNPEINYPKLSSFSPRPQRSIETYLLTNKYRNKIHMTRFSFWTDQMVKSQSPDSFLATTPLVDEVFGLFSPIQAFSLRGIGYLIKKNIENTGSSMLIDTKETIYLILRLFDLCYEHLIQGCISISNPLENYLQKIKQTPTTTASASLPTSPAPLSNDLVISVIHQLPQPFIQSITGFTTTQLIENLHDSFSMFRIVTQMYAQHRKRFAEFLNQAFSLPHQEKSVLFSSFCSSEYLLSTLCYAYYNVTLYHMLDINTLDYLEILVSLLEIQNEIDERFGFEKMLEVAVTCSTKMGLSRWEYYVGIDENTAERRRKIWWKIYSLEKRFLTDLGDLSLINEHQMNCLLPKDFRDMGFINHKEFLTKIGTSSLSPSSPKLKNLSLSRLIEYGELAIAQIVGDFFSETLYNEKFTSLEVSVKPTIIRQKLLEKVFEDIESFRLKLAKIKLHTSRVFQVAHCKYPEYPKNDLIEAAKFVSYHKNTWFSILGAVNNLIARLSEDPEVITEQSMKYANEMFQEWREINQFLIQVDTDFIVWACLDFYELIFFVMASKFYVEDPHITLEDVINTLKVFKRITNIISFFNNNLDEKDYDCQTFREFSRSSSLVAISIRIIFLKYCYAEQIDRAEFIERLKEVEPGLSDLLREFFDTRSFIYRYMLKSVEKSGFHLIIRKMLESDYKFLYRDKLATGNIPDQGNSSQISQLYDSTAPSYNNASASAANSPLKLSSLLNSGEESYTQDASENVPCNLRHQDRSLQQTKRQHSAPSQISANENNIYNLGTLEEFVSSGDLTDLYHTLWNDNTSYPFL
# Test: PBM E-score (8-mer binding enrichment) (E-score (-0.5 to 0.5)); higher = stronger / more preferred TF binding
# Conditions: protein concentration: 200 nM; construct: GST-full length
# Outline: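 Detection of bound protein used fluorescent anti-GST, with scans normalised by masliner. The proteins were GST-tagged yeast transcription factors applied at about 100-200 nM to universal all-10-mer Agilent arrays made double-stranded by primer extension. Each ungapped eight-base word, pooled with its reverse complement, was scored with an E-score from the Universal PBM Analysis Suite.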
row,Sequence,PBM E-score
1,ACGCCCCG,0.181
2,AGCGCGGA,0.331
3,ATCCGCAT,0.267
4,ATCCGGAT,0.465
5,ACGAATGC,-0.158
6,CGTTCCTA,-0.0878
7,GCGGACCC,0.336
8,ACTAGTAC,-0.105
9,CGGAAAAA,0.403
10,ACCGTTAG,-0.208
11,CCCGCAGG,0.142
12,AGTGCGGG,0.185
13,CCTCCGTC,0.15
14,CGGAATTC,0.434
15,CCGCGCGA,0.303
16,CGGAGCCC,0.208
17,CTGGCCAA,0.0275
18,CAAACCGA,-0.0979
19,ACAATAGT,-0.0518
20,TCGGAACA,0.483
21,GCAGGAAA,-0.081
22,ATTTTGGC,0.16
23,CATACGGC,0.143

row,Sequence,PBM E-score
1,ACACCGGA,0.357
2,ATTTGACC,-0.0303
3,CCGTCGGA,0.361
4,CGGCGCGC,0.245
5,AATTCCCC,0.203
6,CACTCAAC,-0.0691
7,CCTACGGA,0.239
8,CGCGCTAA,0.205
9,ACAATGCA,0.0617
10,ATTCCACA,0.204
11,ATGCGCGC,0.275
12,AAATCCAT,0.17
13,ATGACGGA,0.362
14,AAGGAAGT,0.0783
15,ATCGGACA,0.221
16,CCTCCGGC,0.32
17,ATCGGAAG,0.359
18,AGGTTTTG,-0.197
19,AGTTCAAT,-0.139
20,AGTTCCCC,0.0744
21,ACCGGATA,0.151
22,CACCGGAG,0.253
23,ATCGCGGA,0.282

row,Sequence,PBM E-score
1,GAGCGTCC,-0.174
2,TCCCATCA,-0.209
3,ACCGGCGC,0.228
4,CGGAAGTA,0.393
5,ACCTTTCT,-0.129
6,ATTTCCCG,0.369
7,AGTTCTGG,-0.0246
8,TATCCGGA,0.446
9,CCCAGGGG,-0.115
10,ACTCCGTG,0.282
11,ATTCCGAA,0.436
12,AGATCCCG,0.4
13,ATGTTCGC,-0.165
14,CTGCCGGC,0.339
15,GTGCGGAA,0.366
16,AAGGGATT,-0.172
17,CCGGGAAC,0.362
18,AGGAACCC,0.00054
19,CCCTAATA,-0.113
20,AGTCGGAC,0.117
21,AGAACTCA,0.00923
22,ATGTCCGG,0.375
23,GGGAAATA,0.0401

row,Sequence,PBM E-score
1,CCAACGGG,0.213
2,ACCTCGGA,0.357
3,GGGAACCA,-0.0124
4,CCGTCTAG,0.178
5,AGCCGGAG,0.362
6,GGACGGAA,0.429
7,GCGGGCCA,0.0261
8,AACACAGT,-0.0579
9,GACGCGCA,0.0698
10,GCTGTACC,-0.00444
11,GTTCAAAC,-0.0193
12,AGGGATTC,-0.0434
13,ACGGCCCG,0.22
14,ATCCCCGA,0.303
15,AGAACCGA,0.0498
16,ATGGTGAC,-0.245
17,CTCGGAAA,0.372
18,TACGGGCA,0.00013
19,GGTTGCCA,0.233
20,CATGAACG,-0.0457
21,GGGCCGGA,0.318
22,GACGGAAA,0.43
23,AGTCTCGG,0.101

row,Sequence,PBM E-score
1,TAAACGGA,0.366
2,CATGGAAC,-0.0483
3,CGCGAGGA,0.135
4,CCCGGCGG,0.382
5,TCGGAAAA,0.4
6,GCGGAAGA,0.393
7,GCACCGGA,0.377
8,AGTCTGCG,-0.259
9,ATCCCGAT,0.302
10,GGATCGAA,0.133
11,CTAGAAGC,-0.166
12,GCCGCGCA,0.188
13,AGGAAGAG,-0.0084
14,AAAGCTCA,-0.213
15,AATGAAAC,0.059
16,ACAAGCCC,-0.157
17,ATCCTGGG,-0.104
18,GCGACGCA,-0.126
19,TTGGAAAA,-0.141
20,CCCGCGCA,0.288
21,TAAATTAA,0.0873
22,CTCACCAG,-0.147
23,ACCTCGGC,0.307

row,Sequence,PBM E-score
1,AACTTAAT,0.115
2,TATTCCGA,0.407
3,AGCGGTAC,-0.0325
4,CTACGGAA,0.407
5,ACGGAAGT,0.393
6,ACATTCCT,-0.0606
7,CCCACCCG,0.387
8,GCGGAAGC,0.347
9,CGGTCCGA,0.378
10,CAGAACGC,0.0429
11,CGGAGCGA,0.378
12,GACCCGAC,0.21
13,AGCGGTCC,0.0698
14,CACGGAGC,0.374
15,CCCGGCGC,0.26
16,CGGGGTTA,0.304
17,GAAACGGC,0.202
18,CTCAAACC,-0.0558
19,AATCCGTC,0.314
20,CGGAAGAA,0.378
21,AGTCCGCG,0.364
22,GTTCCGTA,0.471
23,CATTCCAA,-0.102

row,Sequence,PBM E-score
1,CTACTTAC,-0.312
2,CTGGAAAA,0.144
3,ATTAGGGG,-0.0731
4,ACCGGGCA,0.102
5,CAGGAACG,-0.0257
6,CGCTTCCA,-0.00125
7,CCGGGGAA,0.356
8,CCCGGACG,0.223
9,CAAAACCG,0.00937
10,ACATAGAT,-0.085
11,ACTAAACT,-0.121
12,AGTGGTTG,-0.00222
13,CGGAGCAG,0.403
14,AACTCGCT,0.0814
15,ATCTTTCC,0.265
16,GCGGCTTA,-0.0127
17,ACGGAAAT,0.452
18,CAGGAAAG,-0.278
19,AGGGTGTG,-0.0975
20,ACCGGATC,0.34
21,CGGGCCCG,0.44
22,TGTCGGAA,0.383
23,GGTGCACC,-0.0384

row,Sequence,PBM E-score
1,AGGAAGTC,-0.162
2,AAGCGATC,0.0113
3,ACTTCCTG,-0.121
4,ACGGGTTC,0.202
5,GCCGGAGC,0.236
6,AGCCGGCT,0.315
7,AAGGAACC,0.217
8,CAGAATAG,-0.0833
9,GTCTCCAC,-0.208
10,ACGATCCA,-0.0267
11,ACTGTAGC,-0.197
12,ACGCGGAT,0.244
13,CCGGGGTA,0.341
14,GTCTGACA,0.159
15,ACCGCCCC,0.148
16,TCGGAGAA,0.225
17,ATGCCGGA,0.405
18,TAAACCAA,-0.263
19,CCCCGCAG,0.225
20,ACATTTAT,-0.248
21,TATCCGCA,0.335
